Compound activity (PubChem)
DAX1 inh-1 – DAX1 (NR0B1) inhibition, primary screen. HEK293T StAR-luciferase reporter, SF-1/DAX-1 repression relief. inhibition, % at 6.8 µM. 370,000 tested, 1.1% active. AID 652010;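 active means inhibition above the mean over all tested compounds plus 3 SD, cut at about 3.6% in these data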;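 further: higher inhibition means more luminescence from relief of DAX-1 repression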
hcDAF-12 act – H. contortus DAF-12 activation, primary screen | activation, % at 6.8 µM | 370,000 tested, 1.4% active | AID 652067 | HEK293 hcDAF-12 lit1-tk-luc reporter, luminescence; 0% DMSO, 100% Δ7-dafachronic acid;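 active means activation above the mean of all tested compounds plus 3 SD, cut at about 5.5% in these data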
hgDAF12 agonist – hgDAF-12 agonism, primary luciferase screen. HEK293 GAL4-hgDAF12 UAS-luciferase reporter, agonist luminescence; normalized to butyrate control. 370,000 tested, 1.8% active. activation, % at 6.8 µM. AID 687014;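 active means activation above a cutoff set at the mean of all screened compounds plus 3 SD, cut at about 10% in these data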
ssDAF12 agonist – activates DAF-12 receptor from parasite S. stercoralis. HEK293 ssDAF-12/GRIP1 lit1-tk-luc reporter, luminescence; % of 3 µM dafachronic acid response. activation, % at 6.8 µM. 370,000 tested, 1% active;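 active means activation above the mean over all tested compounds plus 3 SD, cut at about 0.9% in these data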
DAX1 inh-2 – inhibits human nuclear receptor DAX1; 340,000 tested, 0.99% active; inhibition, % at 6.75 µM; AID 504766; HEK293 Gal4-DAX1 luciferase reporter, luminescence;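 active means inhibition above the mean over all tested compounds plus 3 SD, cut at about 4.2% in these data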;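 further: inhibition shows as a rise in luminescence from relieved DAX1 repression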
Target sequence (P51843 207-470 limits assumed): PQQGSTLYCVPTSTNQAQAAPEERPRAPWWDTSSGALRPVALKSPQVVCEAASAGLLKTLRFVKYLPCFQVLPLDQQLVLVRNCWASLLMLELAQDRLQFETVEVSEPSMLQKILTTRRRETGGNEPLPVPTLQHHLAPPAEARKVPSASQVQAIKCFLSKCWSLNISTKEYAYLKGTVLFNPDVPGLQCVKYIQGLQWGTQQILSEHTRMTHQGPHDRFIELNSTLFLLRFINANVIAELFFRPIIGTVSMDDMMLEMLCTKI
AHR activator – activates the human aryl hydrocarbon receptor. activation, % at 5 µM. AHR-responsive luciferase reporter cells, luminescence. P35869. 320,000 tested, 2.5% active; in the data active means activation above about 47%
AHR act confirm – confirmation of human aryl hydrocarbon receptor activators. shares compounds with AHR activator. human cells, AHR-responsive luciferase reporter, luminescence. activation, % at 9 µM. 2,300 tested, 87% active. AID 2845; in the data active means activation above about 49%;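 further: HepG2 hepatoma cells carrying a DRE-driven firefly luciferase reporter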
PXR act counter – counter-screen for AHR activators: human PXR activators | shares compounds with AHR activator | cell-based PXR reporter, luciferase luminescence | activation, % at 11.6 µM | 2,300 tested, 88% active | AID 434939; in the data active means activation above about 11%;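 further: human hepatoma DPX-2 cells expressing full-length human PXR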
Numbers stand for hits; . = inactive; / = no result given. In the library only some 5.7% were active in any assay of this set; here they are far more common.

SMILES	DAX1 inh-1	hcDAF-12 act	hgDAF12 agonist	ssDAF12 agonist	DAX1 inh-2	AHR activator	AHR act confirm	PXR act counter
CCOC(=O)c1c2ccc(OCC(=O)NN)cc2n2ccccc12	.	.	.	.	.	86	90	12
COc1ccc(N(CCCN2C(=O)c3cccc4cccc(c34)C2=O)C(=O)c2cccc(OC)c2)cc1	.	.	.	.	.	88	99	119
CCCCNC(=O)c1cc(-c2ccc3c(c2)OCO3)on1	.	.	.	.	.	.	/	/
OC1(C#Cc2c(-c3ccsc3)oc3ccc(N4CCOCC4)cc23)CCCCC1	.	.	.	.	.	111	120	80
O=C(NNC(=O)c1sccc1-n1cccc1)c1ccccc1	.	.	.	.	.	137.1	128.5	47.9
COc1cc(/C=C/C(=O)O)cc(S(=O)(=O)NCC2CCCO2)c1OC (centres undefined)	.	.	.	.	.	.	/	/
O=S(=O)(Nc1ccc(-c2ccc(N3CCOCC3)nn2)cc1)c1ccc(Cl)c(Cl)c1	.	.	.	.	.	.	/	/
COC(=O)c1c(NC(=O)CCC(=O)O)sc(Cc2ccccc2)c1C	.	.	.	.	.	.	/	/
O=C1NC2(CCCCCC2)C(=O)N1Cc1cccc([N+](=O)[O-])c1	.	.	.	.	.	.	/	/
COC(=O)N/N=C1/C/C(=N\NC(=O)OC)c2ccccc21	.	.	.	.	.	115.2	113.1	.
Cn1c2ccccc2c(=O)c2cc(C#Cc3ccccn3)ccc21	.	.	.	.	.	96	115	28
Cc1ccc(S(=O)(=O)/N=C(/Nc2ccccc2C)c2ccccc2)cc1	.	.	.	.	.	.	/	/
CCN1C(=O)NC(c2ccc(Cl)cc2)C2=C1CCCC2=O (centres undefined)	.	.	.	.	.	.	/	/
O=[N+]([O-])c1cccc(C(=Nc2ccccc2Cl)NO)c1	.	.	.	.	.	85.3	73.4	50.2
Cc1ccc2[nH]c3c(NCCCN4CCCC4=O)ncnc3c2c1	.	.	.	.	.	86	84	162
CC1CCN(C(=O)CN2C(=O)COc3ccc(Cl)cc32)CC1	.	.	.	.	.	.	/	/
O=C(O)CCCn1nc(-c2ccccc2)c2ccccc21	.	.	.	.	.	.	/	/
CC(=O)c1c(C)nc(C)nc1NC(=O)Cc1ccccc1	.	.	.	.	.	.	/	/
O=C(Nc1ccc(Cl)cc1)c1cccc(NC2=NC3CS(=O)(=O)CC3S2)c1 (centres undefined)	.	.	.	.	.	182	117	19
CCOC(=O)C1CCCN(c2c(NCCc3ccccc3)c(=O)c2=O)C1 (centres undefined)	.	.	.	.	.	.	/	/
Cc1cc(=O)[nH]c(SCC(=O)N2CCN(C(c3ccccc3)c3ccccc3)CC2)n1	.	.	.	.	.	.	/	/
CC[C@@H]1CCCCc2ccccc2[C@H](C(=O)C[C@@H](O)CC(C)=O)OC1=O	.	.	.	.	.	.	/	/
CCOC(=O)c1ccccc1NC1OC(=O)c2ccccc21 (centres undefined)	.	.	.	.	.	.	/	/
Cc1cccc(NC(=O)CSc2nc(C)c(CC(=O)c3ccc(Br)cc3)c(C)c2C#N)c1C	.	.	.	.	.	.	/	/
CCCCCC(=O)Nc1nc(C)c(-c2csc(Nc3cc(Cl)ccc3C)n2)s1	.	.	.	.	.	108.8	75.3	26.9
SMILES	DAX1 inh-1	hcDAF-12 act	hgDAF12 agonist	ssDAF12 agonist	DAX1 inh-2	AHR activator	AHR act confirm	PXR act counter
COc1ccc(C(=O)NC(=S)Nc2cc(C)ccn2)cc1[N+](=O)[O-]	.	.	.	.	.	82	109	13
Cn1c(SCC(=O)NCc2ccc(F)cc2)ncc(C(=O)Nc2ccccc2)c1=O	.	.	.	.	.	.	/	/
CCc1ccc(C2CC(c3ccccc3)n3ncnc3N2)cc1 (centres undefined)	.	.	.	.	.	.	/	/
CCc1ccc(N2CC34C=CC(O3)C(C(=O)OC(C)C)C4C2=O)cc1 (centres undefined)	.	.	.	.	.	.	/	/
N#Cc1nc(-c2ccccc2)oc1NCCCn1ccnc1	.	.	.	.	.	99	104	28
O=C(CCCl)Nc1nc2c(s1)CCc1ccccc1-2	.	.	.	.	.	99	112	31
CCCN(CC(=O)Nc1ccccc1C)C(=O)c1ccc(C)c(S(=O)(=O)N2CCCCC2)c1	.	.	.	.	.	.	/	/
COc1cc(Cl)ccc1OCc1cc(C(=O)NCc2cc(C(C)C)no2)no1	4.1	.	.	.	.	114.6	105.3	45.2
O=c1[nH]c(CSc2ccccn2)nc2c1cnn2-c1ccccc1	.	.	.	.	.	97.3	71.2	33.5
O=C(Nc1cccc(C(=O)Nc2ccc(Cl)cn2)c1)c1ccccc1	.	.	.	.	.	82	.	19
O=C(NCc1ccco1)c1ccccc1Br	.	.	.	.	.	.	/	/
CCc1c(C)nn(C(=O)/C(C#N)=C\N(C)C)c1C	.	.	.	.	.	.	/	/
O=C(CCN1CCc2ccccc2C1)Nc1ccc2c(c1)OCO2	.	.	.	.	.	84	.	51
O=C(NC(=S)Nc1sc2c(c1C(=O)O)CCCC2)c1ccccc1	.	.	.	.	.	80.6	111.7	16.1
Cc1c(C(=O)N/N=C/c2ccc(-c3ccccc3[N+](=O)[O-])o2)sc(N)c1C#N	.	.	.	.	.	133	163	50
O=C(Nc1ccc(Cl)c(-c2nc3ccccc3[nH]2)c1)c1ccc2c(c1)OCO2	.	.	.	.	.	86	93	19
O=[N+]([O-])c1cc(-c2nc(-c3ccncc3)no2)cc([N+](=O)[O-])c1	.	.	.	.	.	90	72	/
BrC(=C\c1ccccc1)/C=N/Nc1nc2ccccc2[nH]1	.	.	.	.	.	148.7	49.1	59.1
C[C@H](CO)N1C[C@H](C)[C@@H](CN(C)C(=O)c2ccccc2)OCc2cnnn2CCCC1=O	.	.	.	.	.	/	/	/
Cc1cc2nc(-c3cccc(Cl)c3)c(Cc3cccc(Cl)c3)n2c(C)c1Br	.	.	.	.	/	/	/	/
CC(C)(C)C(=O)CSc1nc2ncc(Br)cc2[nH]1	.	.	.	.	.	83.8	56.9	125.1
O=C(Nc1cc(C(F)(F)F)ccc1N1CCOCC1)c1ccc(Cl)nc1	.	.	.	.	.	.	/	/
O=C(Cc1c(F)cccc1Cl)N(Cc1ccccc1)c1ccccn1	.	.	.	.	.	.	/	/
CC(C)Nc1nc(SCC(=O)Nc2ccccc2)nc(N2CCOCC2)n1	.	.	.	.	.	.	/	/
Cc1ccc(OCCOCCN2CCCC2)c(Br)c1	.	.	.	.	.	.	/	/
COc1cccc(/C=N/Nc2nc(-c3cccnc3)nc3ccccc23)c1	.	.	.	.	.	93.0	53.8	18.1
O=C(Nc1ccc2c(c1)OCO2)c1ccc(Cl)nc1	.	.	.	.	.	88	149	23
CC(C)(C)NC(=S)NCc1ccc2c(c1)OCO2	.	.	.	.	.	.	/	/
